38 sequences from the OligoGym collection can be followed below.
Note: reference of the scale not given here.

The first experiment has as its target EFNB2. As to the kind of experiment: pooled miR-30 sensor sort-seq; sequence = guide strand. The settings on record: shRNA.
On to TTCTGCACAGTCTTCCAGCTTC, for which the sensor-assay potency score (higher = more potent) was -0.41.
TATCTGTGGGTATAGTACCAGT returned a sensor-assay potency score (higher = more potent) of -1.11.
Same read-out and setting: the same measure for TAATAGTGCATCTGTCTGCTTG: 0.293.

A further experiment has as its target EGFLAM. The description is as above. The settings on record: shRNA.
On to TGAATCACAACACAGTCACTGA, for which the sensor-assay potency score (higher = more potent) was -0.715.
Still for that read-out and setting: the result for TTGAGGTCCACTTCTTGTCGAA reads -0.198; that for ATAACAATATCTTCTGAGCAGC, -1.01.
The same measure, in the same setting: the same measure for TTAGATATAGACATCTTCTTGC: 0.604.
The sequence TAAGCTGCTATGCTCACACGAT displayed a sensor-assay potency score (higher = more potent) of -0.515.
Sequence TCTCTGTAGAGCATAACCGTGT had a sensor-assay potency score (higher = more potent) of -0.368.
Same read-out and setting: the same measure for TAGAGCATAACCGTGTGCCAAC: -1.37; for ACACATTTGATCTTGATCCTGA: 0.527.
Turning to TTCTTGTCGAAATCTGGCCTGA, the sensor-assay potency score (higher = more potent) is -0.665.
The same measure, in the same setting: the result for TAGTCATTGACACAGAAGCTGT reads -1.47; that for TTGATGTGTGATCTCTGGCAGC, -0.345; that for ATCTCTGTAGAGCATAACCGTG, -1.58.

The target of a further experiment is EGF. Described as above. The settings on record: shRNA.
TTCTGTAATGTTATCTTCTGAC yielded a sensor-assay potency score (higher = more potent) of -0.544.
Still for that read-out and setting: the result for TTCTCTGTTGTACTGAATCCAA reads -0.8; that for TTAATTCTAACCATGTCCTTTC, -0.226.
Still for that read-out and setting: the same measure for AAACAAGTTGATGACATCGTTT: -0.985; for TTGACCAAATAACTTCTTCATT: -1.32.
For the sequence TAAATTTTGAAACTACTGGCAA, the sensor-assay potency score (higher = more potent) was -0.0191.
Same read-out and setting: the same measure for TATCGGGTGAGGAACAACCGCT: -0.49.
TAATGTGGACAGAACCTCCATC: the sensor-assay potency score (higher = more potent) is -0.544.
The same measure, in the same setting: the result for TAAATCACTCCTTCCAATCAGA reads -0.116; that for TTACTTACAATCTTGTAACTGA, 0.581.
Still for that read-out and setting: the result for TTGCAAACAAATTATGCTGTGT reads 0.205; that for TTAGATCAACTTCACCACCTGC, -0.392.
For the sequence TTCATTAACATCTTCACAGTAC, the sensor-assay potency score (higher = more potent) was determined as 0.809.
Take TTGAGTAGGTGATTAGTCGTAG: the sensor-assay potency score (higher = more potent) came to 0.0164.
Still for that read-out and setting: the same measure for TATCAGAACATAGTTTTCCATC: -1.09; for TAAACCTTTCTACTGGATCAAC: -1.16; for TATATTACATACTCTCTCTTGC: 0.906.
In turn, TCTTCTGACACTCTAGTCTTGG showed a sensor-assay potency score (higher = more potent) of -0.41.
The sequence TTAGTGATTATTTTGGAACGTT gave a sensor-assay potency score (higher = more potent) of 0.208.
The same measure, in the same setting: the result for TACTGTAATGATTCCTTCCTGT reads 0.571; that for TTGAGAATTGGCAAACAGCAAA, -1.09; that for TTGTCTTTCTAAATCCACCCAA, 0.0842.
For the sequence TTACATACTCTCTCTTGCCTTG, the sensor-assay potency score (higher = more potent) was -0.0399.
